Assay results taken from the supplement of paper PMC6555819.

Columns and labels:
Assay in all cases: PBM binding z-score (relative to random genomic background probes); higher = stronger binding; sequences stand for … in GC…GCGATTGACAGCGTAGAATGAAGG
[1] = tested on: FXR:RXRa (NR concentration 270 nM, RXRa partner concentration 90 nM)
In short: (§1)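 Each nuclear receptor dimer, without ligand, was incubated for 1 h on custom Agilent 4×180K protein-binding microarrays. Binding was detected with antibodies against each partner (one per run), and scanned fluorescence was regression-normalized. The binding z-scores are referenced to random human genomic background probes.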

[2] = tested on: LXRa:RXRa (NR concentration 270 nM, RXRa partner concentration 90 nM)
In short: as §1

[3] = tested on: LXRa homodimer (NR concentration 270 nM)
In short: as §1

[4] = tested on: LXRb:RXRa (NR concentration 270 nM, RXRa partner concentration 90 nM)
In short: as §1

[5] = tested on: LXRb homodimer (NR concentration 270 nM)
In short: as §1

[6] = tested on: PPARa:RXRa (NR concentration 270 nM, RXRa partner concentration 90 nM)
In short: as §1

[7] = tested on: PPARg:RXRa (NR concentration 180 nM, RXRa partner concentration 90 nM)
In short: as §1

[8] = tested on: PPARg:RXRa 270nM:90nM, anti-RXR (NR concentration 270 nM, RXRa partner concentration 90 nM)
In short: as §1

[9] = tested on: PPARg:RXRa 30nM:10nM, anti-RXR (NR concentration 30 nM, RXRa partner concentration 10 nM)
In short: as §1

[10] = tested on: PPARg:RXRa 90nM:30nM, anti-RXR (NR concentration 90 nM, RXRa partner concentration 30 nM)
In short: as §1

Sequence	PBM binding z-score [1]	PBM binding z-score [2]	PBM binding z-score [3]	PBM binding z-score [4]	PBM binding z-score [5]	PBM binding z-score [6]	PBM binding z-score [7]	PBM binding z-score [8]	PBM binding z-score [9]	PBM binding z-score [10]
CGAACGAGGGCATGAGTTGATGGCAAATGCCGAT	0.483	0.315	-0.503	-0.235	-0.92	1.4	1.24	1.34	-0.207	0.832
ACTATTAGTTGACTTAGGGCAACCAATACGACGC	0.265	0.363	0.224	0.227	0.496	0.111	0.997	0.305	0.385	0.219
CGTCCAAGGTCTAAGGTCAGTGAAGAGATGACGG	2.27	1.6	-0.0447	1.63	-0.547	3	3.03	4	2.41	3.52
CTCGAAAGGTCGTGCGCAGGTGAGTATACCAAAC	5.71	4.35	0.33	3.84	0.153	5.58	3.34	4.47	1.36	2.98
GCTGCTATGTCAACTGATGGTCAGCTAAAGCTCG	-0.296	-0.497	-0.849	-0.37	-0.729	-0.283	-0.143	-0.387	-0.655	-0.456
AGAATGAGGGTATTAAGATCAGGGAATTGCGGTC	0.048	0.136	-0.107	-0.105	0.211	0.659	0.403	0.28	0.322	0.102
GCATATAGGTAATACAAGGCGAAAGTCCGATTGT	0.229	0.00213	0.175	-0.106	-0.482	0.752	0.874	0.503	0.39	0.229
GCTGCCAGGTCAGGTTGGTCAGCTAACGGGTACG	1.58	0.973	-0.337	0.712	-0.51	1.64	0.272	0.752	-0.562	0.147
CCTCGGAGGACAACAGGAGGTTAGAGCTGCCAGA	-0.155	-0.0847	-0.064	-0.556	-0.957	-0.226	0.177	-0.821	-0.597	-0.982
ATCTCTAGGTAAGCAAGTTCAGTGAATGCCGAAC	0.021	0.323	0.32	-0.00291	0.392	0.496	0.0727	0.538	0.367	0.23
GCTGCTAGGTCAACTAATGGTCAGCTAAAGCTCG	3.23	2.87	0.268	2.02	0.0624	3.29	2.45	3.11	0.435	2.19
CCTTACGGGTCAAGGCTATAGCACGGGTGGTACG	5.49	3.26	-0.261	2.59	-0.119	4.88	3.91	4.41	1.45	2.99
CCTTACGGGTCACGAGGTAATAGCACGACGAGCG	6.82	4.16	-0.00739	3.79	0.00142	5.93	7.12	6.63	3.83	5.54
CGTCAAAGTTCAAGGTAACTTAACAGAAAGCAGC	6.07	5.46	2.56	3.35	0.919	4.5	4.23	4.97	1.81	3.84
CGTCCAAGGTCAATCCTAGGTCAGTGAAAGCATT	7.14	5.85	3.44	4.8	1.43	5.47	4.38	4.75	1.43	3.63
ATCGAAAGGTCGTGAGGTGGGTATACAGAAAGGC	5.14	4.18	0.358	3.28	0.784	4.96	3.35	3.96	1.29	2.77
GCTGGTAGATCAAGGTTAAGAAAGACTAAGCTAA	0.17	0.885	-0.138	0.378	-0.528	1.12	0.134	1.18	-0.00579	1
TCGCCTAGGTCATGCGGGCCAGTATAGTGTCGGC	4.09	2.65	0.228	1.72	-0.926	3.47	1.56	2.12	1.32	1.71
TATACAGGGTCAAAGGCGAGAGTACGAATGTCGA	7.01	6.18	2.21	4.53	2.51	6.19	7.72	6.81	3.94	6.47
AGAACCAGGGCAATGAGTTGATAGCACGGGTGGC	-0.133	-0.319	-0.429	-0.657	-0.564	0.717	1.19	0.451	-0.539	0.047
ATCAAAAGGTCGTGAGGTGAGTATACAGAAAGGC	5.1	4.46	0.539	3.63	1.22	5.2	4.38	4.66	1.92	3.33
AGAATGAGGTTATTAAGATTAGGGAATTGCGGTC	1.47	1.57	0.419	1.24	0.178	2.61	1.17	1.57	0.697	1.37
TCATATAGGTAAAGGTCAAAGTCGAACGATATGA	6.53	6.13	4.7	5.5	2.62	6.15	7.64	6.9	6.04	7.15
